The results in this text go back to PubChem BioAssay (NCI).

The panel holds about 83,000 compounds, 20% with a hit somewhere; the sample as a whole holds those more often.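 Single-dose data. Exposure time 48 hours. Values below 10 considered active.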 Active and inactive are the calls of the source.

This experiment deals with OVCAR-5 ovarian. In words: NCI-60 one-dose screen, 48 h (100 = growth as untreated, 0 = no growth, -100 = all killed). Conditions: 10 µM unless noted.
For `CN1CCN(Cc2ccc(NC(=O)c3cncc(C#Cc4cnc5ccc(OCC6(C)COC6)nn45)c3)cc2C(F)(F)F)CC1`, the growth is -73.2% (active). The result for `CC(=O)c1cc(C(=O)c2ccc(Br)cc2)n2cc(C)cc(C)c12` reads 89.8% (inactive). The value for `COC(=O)C[Se]C(=O)Cc1c(C)n(C(=O)c2ccc(Cl)cc2)c2ccc(OC)cc12` was 15.4% (inactive). As to `N#Cc1cccc(CN2CCC3=C(C2)C(=O)N(Cc2ccc(Cl)cc2)C2=NCCCN23)c1`, the growth is 38.7% (inactive).

`C=CCn1c(SCC(=O)Nc2ccc(C(=O)/C=C/c3ccc(C)cc3)cc2)nnc1-c1c[nH]c2ccccc12`: the growth is 99.6% (inactive).

On to `CCCn1cnc2c(c1=N)C(c1ccc(OC)cc1)c1sc3c(CC)cccc3c1O2` (centres undefined), for which the growth was 41.1% (inactive). The value for `Cc1ccc(-c2cc3nc(C(Cl)Cl)nc(C)n3n2)cc1` was 104% (inactive); that for `CCOC(=O)C(=O)CC(=O)N1C(=S)NC(=O)C1CC(C)C` (centres undefined) was 98.5% (inactive). In the case of `COc1ccc(-c2nc(C(Cl)Cl)nc3cc(-c4ccccc4)nn23)cc1`, the growth is -12.9% (active). The value for `CNC(=O)c1cc(-c2ccc(NS(=O)(=O)c3ccc(C)cc3)cc2)nc2cccnc12` was 117% (inactive); that for `NC(N)=Nc1ccc(Oc2cccc(Nc3ccc(Cl)c(C(F)(F)F)c3)c2)cn1` was -64% (active); that for `CCN1CCN(Cc2ccc(C(=O)Nc3ccc(C)c(Oc4ccc(-c5[nH]nc6ncnc(N)c56)cc4)c3)cc2C(F)(F)F)CC1` was 94.9% (inactive). With `COc1ccc(NC(=O)Nc2ccc3c(ccn3C(=O)c3cccc(F)c3)c2)cc1`, the growth is 62.3% (inactive). `CCn1c(SCC(=O)Nc2cccc(C(=O)/C=C/c3ccccc3Cl)c2)nc2ccccc2c1=O`: the growth was 97.7% (inactive). The result for `COc1ccc(-c2nn(-c3ccc(S(C)(=O)=O)cc3)cc2/C=N/O)cc1` reads 101% (inactive); that for `NC(N)=Nc1ccc(Oc2ccc(Nc3ccc(Cl)c(C(F)(F)F)c3)cc2)cc1`, 66.2% (inactive). The value for `COc1ccc(NC(=O)CSc2nnc(-c3ccc4nc(-c5ccc(OC)c(OC)c5)[nH]c4c3)o2)cc1OC` was 95.2% (inactive); that for `Cc1ccc(-n2c(/C=C3\C(=O)Nc4ccccc43)ccc2CO)cc1` was 104% (inactive). The value for `O=C(NNc1nc2cc(F)ccc2n2c(CO)ccc12)c1cnccn1` was 36.4% (inactive). `Nc1ccccc1NC(=O)c1ccc(NC(=O)C/C=C/c2cccnc2)cn1`: the growth was 26% (inactive). The value for `Cn1ccnc1C(=O)/C=C/c1ccc(CNC(=O)c2c(F)c(F)c(F)c(F)c2F)cc1` was 94.9% (inactive); that for `C#C[C@]1(O)CC[C@H]2[C@@H]3CC=C4c5sc(-c6cccc(O)c6)nc5CC[C@]4(C)[C@H]3CC[C@@]21C` was -35% (active); that for `COc1cc2c(cc1OC)C(Sc1ccc(F)cc1)c1c(nc(N)c(C#N)c1N)O2` (centres undefined) was -88.2% (active). The result for `N#Cc1cn(Cc2ccc(Cl)cc2Cl)c(C(=O)c2ccc(Br)cc2)c1N` reads 92% (inactive); that for `O=C(O)c1ccc(-n2cc(CNc3cc(F)c(F)c(F)c3)c(-c3cccc(F)c3)n2)cc1`, 107% (inactive); that for `CCc1cccc(NC(=O)CNc2cc(S(=O)(=O)N(C)C)cc(C)c2C)c1`, 84.1% (inactive). `COc1ccc2c(c1)c(-c1cc(N)n3nc(-c4cn(C)c5ccc(OC)cc45)cc3n1)cn2C`: the growth is 117% (inactive). The result for `C=C(C=O)[C@@H]1CC[C@]2(COC(C)=O)CC[C@]3(C)C(CC[C@@H]4[C@@]5(C)CC[C@H](OC(C)=O)C(C)(C)[C@@H]5CC[C@]43C)[C@@H]12` (some centres undefined) reads 15.1% (inactive). The result for `COc1ccc(-c2nc3ccc(-c4nnc(SCC(=O)Nc5ccc(C(=O)/C=C/c6ccc(Cl)cc6)cc5)o4)cc3[nH]2)cc1` reads 99.4% (inactive).

In the case of `COc1ccc(/C=C(\C#N)C(=O)N2c3ccccc3Sc3ccc(SC)cc32)cc1F`, the growth is 86.5% (inactive). With `O=C(CNc1nc(-c2cccc([N+](=O)[O-])c2)cs1)Nc1cccc(Cl)c1`, the growth is 105% (inactive). The result for `CC1(C)CC[C@]23CC[C@]4(C)[C@H](CC[C@@H]5[C@@]6(C)CCCN(CO)C(C)(C)[C@@H]6CC[C@]54C)[C@H]2[C@H]1OC3` reads 95.9% (inactive); that for `C=C(C=O)[C@@H]1CC[C@]2(C)[C@H](CC=C3[C@H]4[C@@H](C)[C@H](C)CC[C@]4(C(=O)OC)CC[C@]32C)[C@@]1(C)CCC#N`, 2.05% (active); that for `CN(C)C(=O)c1cc(-c2ccc3ncnc(NCc4ccccc4)c3c2)cnc1N`, 62.9% (inactive).
